# Measurements taken from publication PMC4102417.
# Test system: murine 3T3 fibroblasts
# Assay: primary screen, percent viability or growth; higher = less effect of the substance
# Method: Similarly, for measuring the cytotoxicity concentration (CC50) for 3T3 fibroblast cells, cultures were incubated with drugs for 72 hours and developed using Alamar Blue (Alamar Biosciences Inc, Sacramento, CA) as previously described.
row,Structure (SMILES),Mammalian (3T3) cell % growth at 10 uM
1,CC[C@@]1(O)C(=O)OCc2c1cc1n(c2=O)Cc2cc3ccccc3nc2-1,94.3%
2,Cc1c(O)c(O)cc2c1CC=C1[C@@]2(C)CC[C@@]2(C)[C@@H]3C[C@](C)(C(=O)O)CC[C@]3(C)CC[C@]12C,0.1%
3,CC(C)c1ccc2c(c1O)CC[C@H]1C3=C(CC[C@]21C)C(=O)OC3,83.1%
4,COc1ccc(C[C@H]2NC[C@H](O)[C@H]2OC(C)=O)cc1,10.3%
5,C[C@@H]1CC[C@H]2[C@@H](C)C(=O)O[C@@H]3O[C@@]4(C)CC[C@@H]1[C@]32OO4,77.6%
6,CC1=C(O)C(=O)C=C2C1=CC=C1[C@@]2(C)CC[C@@]2(C)[C@@H]3C[C@](C)(C(=O)O)CC[C@]3(C)CC[C@]12C,1%
7,O=C1C=C2C=C[C@@H]3C[C@@]2(O1)[C@H]1CCCCN31,75%
